Screening results as filed in PubChem BioAssay.
ClpP mod = qHTS Assay for Activators of ClpP; ATP-dependent Clp protease proteolytic subunit (Bacillus subtilis (strain 168)), P80244; purified B. subtilis ClpP, FRET peptide cleavage, 20 min; Potency, µM (doses to about 57.5 µM), without a hit: at the top dose activity change, negative = active; hit rate 1.9% among 340,000; active = well fitted falling curve with a large enough effect; inconclusive = small, poorly fitted or top-dose-only effect; inactive = no such curve, though single readings can be large or run the other way; note: potency is the fitted concentration of half-maximal effect; the source files actives as falling curves though it sought activators and does not explain the sign; nearly all actives have a fitted effect of over 65% in size
Target sequence (P80244 whole entry, looked up): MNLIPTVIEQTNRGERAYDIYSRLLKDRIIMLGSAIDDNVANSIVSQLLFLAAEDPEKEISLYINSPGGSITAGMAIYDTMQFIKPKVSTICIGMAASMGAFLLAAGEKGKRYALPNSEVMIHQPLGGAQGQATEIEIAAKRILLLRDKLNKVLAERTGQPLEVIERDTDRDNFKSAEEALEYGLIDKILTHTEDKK
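Buffer: 100 mM Tris/HCl pH8, 100 mM KCl, 0.05% low protease BSA, 2.5% glycerol, 0.01% Tween-20. ClpP 10 microg/mL final; 20 min RT; delta FRET normalized to ADEP and DMSO controls.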
IL-1B inflam inh = inhibitors of inflammasome signaling (IL-1 beta secretion). THP-1 LPS/ATP IL-1B secretion, AlphaLISA, 16 h; hits give low values. activity change, % at 57.5 µM. hit rate 4.7% among 360,000. AID 743279; in the data active = activity change below about -50%; inconclusive = mostly about -30% to -49%; note: % is set by controls: 0 for no effect and ±100 for the full control effect
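THP-1 cells pretreated 1 hr with compounds (up to 57.5 uM final), then stimulated with LPS (250 ng/mL final) plus ATP (1.25 mM final); secreted IL-1B measured by AlphaLISA after 16 hr, decreased signal indicating inhibition.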
TDP1 cell CPT = DT40-hTDP1 cell growth loss with CPT; chicken DT40 Tdp1-/-;hTDP1 cells + 20 nM CPT, ATP luminescence, 48 h; Potency, µM (doses to about 46.2 µM), without a hit: at the highest dose activity change, negative = growth inhibition, hits mostly inhibitors; hit rate 12% among 420,000; note: potency is the fitted concentration of half-maximal effect; % is set by controls: 0 for no effect and ±100 for the full control effect; nearly all actives have a fitted effect of over 55% in size
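Chicken DT40 Tdp1-/- cells complemented with human TDP1, 400 cells/well, exposed to compounds plus 20 nM camptothecin for at least 48 h at 37 C; viability read as ATP content by CellTiter-Glo luminescence.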
TDP1 cell noCPT = qHTS for Inhibitors of human tyrosyl-DNA phosphodiesterase 1 (TDP1): qHTS in cells in absence of CPT | Potency, µM (doses to about 46.2 µM), inactives show top-dose activity change, negative = growth inhibition, usual class: inhibitors | AID 686978, 2013 | DT40 Tdp1-/- hTDP1 cells, no CPT, ATP luminescence, 48 h | hit rate 15% among 420,000; note: potency is the fitted concentration of half-maximal effect; % is set by controls: 0 for no effect and ±100 for the full control effect; nearly all actives have a fitted effect of over 55% in size
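Chicken DT40 Tdp1-/- cells complemented with human TDP1, screened without camptothecin (DMSO vehicle only), 400 cells/well. Compounds pin-transferred, cells incubated at 37 °C for at least 48 hr. Growth read as ATP-dependent luminescence (CellTiter-Glo, 30 min at RT).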
DRD3 antagonist = antagonists of human D3 dopamine receptor. AID 652054. P35462. hit rate 2.5% among 360,000. max response, negative = inhibition, %. D3R cells, DiscoveRx beta-arrestin luminescence, antagonist mode; hits give low values; in the data active = max response below about -50%; inconclusive = no clear call, values can overlap the other calls; note: % is set by controls: 0 for no effect and ±100 for the full control effect
Target sequence (P35462 whole entry, looked up): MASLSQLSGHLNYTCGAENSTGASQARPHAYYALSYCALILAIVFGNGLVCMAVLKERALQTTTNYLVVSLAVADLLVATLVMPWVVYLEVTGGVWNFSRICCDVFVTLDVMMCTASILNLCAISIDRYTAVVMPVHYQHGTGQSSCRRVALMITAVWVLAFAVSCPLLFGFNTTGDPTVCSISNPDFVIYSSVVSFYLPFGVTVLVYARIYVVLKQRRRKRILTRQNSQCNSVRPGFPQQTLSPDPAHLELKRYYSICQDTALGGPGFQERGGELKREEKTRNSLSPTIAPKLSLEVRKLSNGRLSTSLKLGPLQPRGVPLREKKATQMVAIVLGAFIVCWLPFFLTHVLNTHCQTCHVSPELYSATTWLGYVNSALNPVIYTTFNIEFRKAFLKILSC
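Cells expressing the human receptor were seeded at 1500 cells/well, incubated overnight at 37 degrees C in 5% CO2, then exposed to library compounds with dopamine controls for 90 minutes at 37 degrees C before luminescent detection.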
DRD3 agonist = activates the human D3 dopamine receptor; AID 652048; P35462; max activation, %; hit rate 0.58% among 410,000; D3R DiscoveRx beta-arrestin cells, luminescence, 90 min; in the data active = max activation above about 30%; note: 0% is about no effect
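Agonist-mode cell screen: cells plated at 1500/well and incubated overnight at 37 °C, then exposed to library compounds for 90 min at 37 °C. Detection reagent was added for 30–60 min at room temperature, and luminescence was read.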
Starred values were filed as active, the others as inactive. Most compounds without a hit are left out; they make up all but 21% or so of the library. Unless noted, calls come from the whole dose curve; as a rule, active = well fitted inhibition curve with a large enough effect; inconclusive = small, poorly fitted or top-dose-only effect; inactive = flat fitted curve, though single readings scatter.

Screening COc1ccccc1CNc1nc(NCc2ccc3occc3c2)c2sccc2n1 returned ClpP mod inconclusive, IL-1B inflam inh -99.8*, TDP1 cell CPT 20.6µM*, TDP1 cell noCPT 20.6µM*, DRD3 antagonist 16.3 and DRD3 agonist 5.1.
`COc1cccc(OCc2cc(=O)n3cc(C)sc3n2)c1` gave ClpP mod -5.9%, TDP1 cell CPT -24.8%, TDP1 cell noCPT inconclusive and DRD3 agonist -3.6.
Screening CCn1c(COc2cc(C)cc(C)c2)nnc1SCC(=O)N1CCN(c2ccccc2)CC1 returned ClpP mod -0.8%, IL-1B inflam inh -16.1, TDP1 cell CPT inconclusive, TDP1 cell noCPT inconclusive, DRD3 antagonist -23.8 and DRD3 agonist -18.4.
Screening CC(=O)Oc1ccc(/C=C(\NC(=O)c2ccco2)C(=O)NCc2ccco2)cc1 returned IL-1B inflam inh 17.7, TDP1 cell CPT 5.7%, TDP1 cell noCPT -6.7%, DRD3 antagonist 4.1 and DRD3 agonist -1.1.
CSc1nc(N)nc2c1ncn2CC(=O)N1CCN(Cc2c(C)cc(C)cc2C)CC1 was read as ClpP mod -6.2%, IL-1B inflam inh 37.3, TDP1 cell CPT 1.84µM*, TDP1 cell noCPT 0.82µM*, DRD3 antagonist 10.7 and DRD3 agonist 11.1.
`CCc1nnc2c(N3CCN(c4cccc(C(F)(F)F)c4)CC3)nc3ccccc3n12` gave ClpP mod -13.0%, TDP1 cell CPT 20.6µM*, TDP1 cell noCPT 20.6µM* and DRD3 agonist -14.3.
Cc1ccc2[nH]c(=O)c3cc(C(=O)NCCN4CCN(C)CC4)sc3c2c1 was read as ClpP mod 4.2%, IL-1B inflam inh -12.6, TDP1 cell CPT -19.5%, TDP1 cell noCPT -19.6%, DRD3 antagonist 18.9 and DRD3 agonist -0.3.
Screening O=C(CS(=O)(=O)c1ccccc1)Nc1nc(-c2ccc(F)cc2)cs1 returned ClpP mod -1.1%, IL-1B inflam inh -21.9, TDP1 cell CPT inconclusive, TDP1 cell noCPT inconclusive, DRD3 antagonist 3.0 and DRD3 agonist 3.6.
Screening CCn1ncc(Cl)c1C(=O)Nc1cc(Cl)ccc1Cl returned ClpP mod -2.9%, IL-1B inflam inh 0.0, TDP1 cell CPT inconclusive, TDP1 cell noCPT -11.5%, DRD3 antagonist 13.8 and DRD3 agonist -8.9.
Screening CCOc1ccc2nc(N3CCC(C(=O)N4CCN(c5ncccn5)CC4)CC3)sc2c1 returned ClpP mod -3.0%, IL-1B inflam inh 4.1, TDP1 cell CPT inconclusive, TDP1 cell noCPT inconclusive, DRD3 antagonist -2.9 and DRD3 agonist -2.5.
CC(C)COc1ccc(-c2nn(-c3ccccc3)cc2CO)cc1 was read as ClpP mod -17.4%, IL-1B inflam inh -10.8, TDP1 cell CPT 20.6µM*, TDP1 cell noCPT inconclusive, DRD3 antagonist 21.3 and DRD3 agonist 19.9.
Screening COc1ccccc1CNC(=O)COC(=O)c1cccc(S(=O)(=O)N2CCCC2)c1 returned ClpP mod 1.9%, IL-1B inflam inh 0.0, TDP1 cell CPT -2.4%, TDP1 cell noCPT -18.1%, DRD3 antagonist 9.4 and DRD3 agonist 4.8.
`CCOC(=O)N1CCc2c(sc3c2c(=O)n(Cc2ccccc2)c(=O)n3CC(=O)Nc2ccccc2F)C1` gave ClpP mod -1.8%, TDP1 cell CPT 2.1%, TDP1 cell noCPT -4.0% and DRD3 agonist 2.6.
For CC(CCc1ccccc1)NC(=O)COC(=O)c1ccc(NC(N)=O)cc1 (stereo not drawn) the results were ClpP mod -4.5%, IL-1B inflam inh 28.3, TDP1 cell CPT -10.7%, TDP1 cell noCPT 0.1%, DRD3 antagonist 1.8 and DRD3 agonist 0.4.
Screening N#Cc1c(-c2ccccc2)cc(-c2ccccc2)nc1SCCC(=O)O returned ClpP mod 0.7%, IL-1B inflam inh 3.3, TDP1 cell CPT inconclusive, TDP1 cell noCPT inconclusive, DRD3 antagonist -23.4 and DRD3 agonist 2.5.
`Cc1ccc(C)c(S(=O)(=O)N2CCN(C(=O)c3cncc(Br)c3)CC2)c1` gave ClpP mod 0.5%, IL-1B inflam inh -3.1, TDP1 cell CPT 2.7%, TDP1 cell noCPT inconclusive, DRD3 antagonist 5.0 and DRD3 agonist 29.0.
CCN(CC)CCN(C(=O)c1ccc(S(=O)(=O)N(C)C2CCCCC2)cc1)c1nc2ccc(OC)cc2s1 was read as ClpP mod -2.2%, IL-1B inflam inh -77.2*, TDP1 cell CPT inconclusive, TDP1 cell noCPT -4.9%, DRD3 antagonist 8.2 and DRD3 agonist -14.5.
Screening O=C(c1ccc2c(c1)N(Cc1ccccc1F)C(=O)c1ccccc1S2(=O)=O)N1CCC(Cc2ccccc2)CC1 returned ClpP mod -1.4%, TDP1 cell CPT 16.4µM*, TDP1 cell noCPT 20.6µM* and DRD3 agonist 6.8.
For C=CCn1cc(CN2CCC(C(=O)Nc3cccc(-c4cccc(F)c4)c3)CC2)c(C)n1 the results were ClpP mod -0.3%, IL-1B inflam inh -9.3, TDP1 cell CPT 23.1µM*, TDP1 cell noCPT 16.4µM*, DRD3 antagonist 0.0 and DRD3 agonist -10.3.
For CCOC(=O)C(=CNc1cc(C)nn1-c1ccccc1)C(=O)OCC the results were ClpP mod 0.3%, IL-1B inflam inh 10.1, TDP1 cell CPT 20.6µM*, TDP1 cell noCPT 16.4µM*, DRD3 antagonist 20.4 and DRD3 agonist 97.6*.
`CCOC(=O)c1ccc(NC(=O)c2nc[nH]c2C(=O)N2CCc3ccccc3C2)cc1` gave ClpP mod 5.4%, IL-1B inflam inh -11.3, TDP1 cell CPT 11.6µM*, TDP1 cell noCPT 13µM*, DRD3 antagonist 43.4 and DRD3 agonist 7.9.
Screening CCc1ccc(C(=O)c2cn(CC(=O)Nc3ccc(F)c(F)c3)c3cc(OC)c(OC)cc3c2=O)cc1 returned ClpP mod -4.5%, TDP1 cell CPT 20.6µM*, TDP1 cell noCPT 16.4µM* and DRD3 agonist 0.3.
Screening CC(=O)Nc1ccc(S(=O)(=O)N2CCN(CC(O)COc3ccc4ccccc4c3)CC2)cc1 (stereo not drawn) returned ClpP mod 0.7%, IL-1B inflam inh -61.4*, TDP1 cell CPT inconclusive, TDP1 cell noCPT inconclusive, DRD3 antagonist 7.7 and DRD3 agonist -9.9.
